# Columns and labels:
# Experiment in all cases: DAPPL (digital affinity profiling via proximity ligation, sequencing); 10 mM Tris-HCl pH 7.5, 50 mM NaCl, 1 mM DTT, 4% glycerol, room temperature, 30 min; GST-TFs on glutathione beads, 16-mer random dsDNA library, 0.1% formaldehyde crosslink after washing; high values mean tight binding
# FLI1 = target: T1, FLI1 (Homo sapiens, UniProt Q01543 1-452); settings: protein: recombinant; tags: N-terminal GST; dsDNA, one strand shown
# T1 sequence: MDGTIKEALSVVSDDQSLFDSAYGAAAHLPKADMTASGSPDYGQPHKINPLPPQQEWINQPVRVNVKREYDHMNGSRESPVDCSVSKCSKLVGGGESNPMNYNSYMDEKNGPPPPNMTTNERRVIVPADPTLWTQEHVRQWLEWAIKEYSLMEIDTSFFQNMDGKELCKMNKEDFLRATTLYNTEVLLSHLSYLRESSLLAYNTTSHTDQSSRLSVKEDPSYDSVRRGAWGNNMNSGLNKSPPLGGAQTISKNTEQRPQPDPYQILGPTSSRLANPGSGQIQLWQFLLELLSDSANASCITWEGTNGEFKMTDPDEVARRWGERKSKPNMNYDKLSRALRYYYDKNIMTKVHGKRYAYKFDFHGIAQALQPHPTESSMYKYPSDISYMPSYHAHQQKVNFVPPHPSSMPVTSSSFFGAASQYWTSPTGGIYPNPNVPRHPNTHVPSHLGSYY
# In short: (§1)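 Pools of DNA-barcoded human transcription factors, expressed in yeast as GST fusions on glutathione beads and combined with a tag-only sample, were incubated with 200 nmole of a 16-mer random double-stranded DNA library. Incubation took 30 min at room temperature in Tris/NaCl/DTT/glycerol buffer and was followed by washing, 0.1% formaldehyde crosslinking, proximity ligation (BsaI/T4 ligase, 1 h, 37 °C), PCR amplification and sequencing on an Illumina NextSeq500. Binding signal is the ratio of a hexamer's read frequency for a factor to its frequency for the tag-only sample.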
# ELK1 = target: T2, ELK1 (Homo sapiens, UniProt P19419 1-428); settings: protein: recombinant; tags: N-terminal GST; dsDNA, one strand shown
# T2 sequence: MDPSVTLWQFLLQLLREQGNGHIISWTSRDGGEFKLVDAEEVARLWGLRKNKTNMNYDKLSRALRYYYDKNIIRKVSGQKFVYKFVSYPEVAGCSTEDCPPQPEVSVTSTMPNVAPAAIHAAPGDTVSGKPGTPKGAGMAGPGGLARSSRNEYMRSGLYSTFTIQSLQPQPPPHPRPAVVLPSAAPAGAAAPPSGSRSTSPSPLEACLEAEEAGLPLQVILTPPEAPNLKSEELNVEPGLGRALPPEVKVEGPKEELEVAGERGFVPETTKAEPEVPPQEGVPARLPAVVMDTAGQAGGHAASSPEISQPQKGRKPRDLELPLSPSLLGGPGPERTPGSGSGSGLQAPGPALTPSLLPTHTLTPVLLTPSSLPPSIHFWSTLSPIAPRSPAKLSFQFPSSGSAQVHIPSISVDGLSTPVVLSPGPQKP
# In short: as §1
# GABPA = target: T3, GABPA (Homo sapiens, UniProt Q06546 1-454); settings: protein: recombinant; tags: N-terminal GST; dsDNA, one strand shown
# T3 sequence: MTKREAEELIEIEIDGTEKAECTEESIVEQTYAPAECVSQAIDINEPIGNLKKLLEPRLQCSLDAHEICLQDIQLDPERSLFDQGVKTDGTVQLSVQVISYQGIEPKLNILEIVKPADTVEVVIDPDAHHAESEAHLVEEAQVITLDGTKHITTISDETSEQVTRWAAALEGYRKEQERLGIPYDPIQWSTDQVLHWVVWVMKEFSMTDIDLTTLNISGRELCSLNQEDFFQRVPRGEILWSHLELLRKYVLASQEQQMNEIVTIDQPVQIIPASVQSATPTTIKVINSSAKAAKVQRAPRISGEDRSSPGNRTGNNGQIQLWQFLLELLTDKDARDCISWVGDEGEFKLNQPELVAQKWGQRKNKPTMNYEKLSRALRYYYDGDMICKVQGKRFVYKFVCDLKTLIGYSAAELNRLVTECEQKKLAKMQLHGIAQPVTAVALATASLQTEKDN
# In short: as §1
# ERG = target: T4, ERG (Homo sapiens, UniProt P11308 1-479); settings: protein: recombinant; tags: N-terminal GST; dsDNA, one strand shown
# T4 sequence: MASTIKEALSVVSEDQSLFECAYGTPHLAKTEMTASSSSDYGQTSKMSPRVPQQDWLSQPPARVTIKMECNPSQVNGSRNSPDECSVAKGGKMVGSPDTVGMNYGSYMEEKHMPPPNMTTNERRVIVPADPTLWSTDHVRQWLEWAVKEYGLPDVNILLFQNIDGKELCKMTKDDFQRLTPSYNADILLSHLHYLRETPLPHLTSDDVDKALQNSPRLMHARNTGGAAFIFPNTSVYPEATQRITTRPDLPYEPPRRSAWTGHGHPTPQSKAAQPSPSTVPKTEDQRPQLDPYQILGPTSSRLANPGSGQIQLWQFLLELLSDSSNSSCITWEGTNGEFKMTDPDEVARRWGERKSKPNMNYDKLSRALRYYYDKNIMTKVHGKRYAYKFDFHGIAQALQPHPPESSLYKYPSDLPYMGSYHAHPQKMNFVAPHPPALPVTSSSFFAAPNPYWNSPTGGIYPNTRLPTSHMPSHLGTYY
# In short: as §1
# ELF1 = ELF1 (Homo sapiens, UniProt P32519 1-619); settings: protein: recombinant; tags: N-terminal GST; dsDNA, one strand shown
# In short: as §1
# EHF = target: T5, EHF (Homo sapiens, UniProt Q9NZC4 1-300); settings: protein: recombinant; tags: N-terminal GST; dsDNA, one strand shown
# T5 sequence: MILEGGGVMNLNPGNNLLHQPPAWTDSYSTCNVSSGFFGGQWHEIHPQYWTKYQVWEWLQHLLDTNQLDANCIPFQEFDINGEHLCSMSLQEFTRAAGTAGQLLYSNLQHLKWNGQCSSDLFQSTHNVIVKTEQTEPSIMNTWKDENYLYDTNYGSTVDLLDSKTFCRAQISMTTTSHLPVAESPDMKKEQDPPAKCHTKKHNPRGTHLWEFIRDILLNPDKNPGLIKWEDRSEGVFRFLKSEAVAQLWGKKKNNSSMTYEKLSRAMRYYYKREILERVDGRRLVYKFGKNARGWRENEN
# In short: as §1
# SPI1 = SPI1 (Homo sapiens, UniProt P17947 1-270); settings: protein: recombinant; tags: N-terminal GST; dsDNA, one strand shown
# In short: as §1
# SPIB = SPIB (Homo sapiens, UniProt Q01892 1-262); settings: protein: recombinant; tags: N-terminal GST; dsDNA, one strand shown
# In short: as §1
# ELK3 = target: T6, ELK3 (Homo sapiens, UniProt P41970 1-407); settings: protein: recombinant; tags: N-terminal GST; dsDNA, one strand shown
# T6 sequence: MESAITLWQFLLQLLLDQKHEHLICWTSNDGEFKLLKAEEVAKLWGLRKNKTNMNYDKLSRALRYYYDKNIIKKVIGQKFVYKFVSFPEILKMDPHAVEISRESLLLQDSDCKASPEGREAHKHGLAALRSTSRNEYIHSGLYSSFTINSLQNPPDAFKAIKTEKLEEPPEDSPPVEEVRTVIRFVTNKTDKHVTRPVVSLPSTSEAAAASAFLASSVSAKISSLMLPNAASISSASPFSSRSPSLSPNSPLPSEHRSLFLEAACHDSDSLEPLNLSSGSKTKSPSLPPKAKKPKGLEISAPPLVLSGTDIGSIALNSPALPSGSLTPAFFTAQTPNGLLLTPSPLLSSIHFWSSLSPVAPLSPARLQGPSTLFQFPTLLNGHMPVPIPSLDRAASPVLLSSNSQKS
# In short: as §1
# FEV = target: T7, FEV (Homo sapiens, UniProt Q99581 1-238); settings: protein: recombinant; tags: N-terminal GST; dsDNA, one strand shown
# T7 sequence: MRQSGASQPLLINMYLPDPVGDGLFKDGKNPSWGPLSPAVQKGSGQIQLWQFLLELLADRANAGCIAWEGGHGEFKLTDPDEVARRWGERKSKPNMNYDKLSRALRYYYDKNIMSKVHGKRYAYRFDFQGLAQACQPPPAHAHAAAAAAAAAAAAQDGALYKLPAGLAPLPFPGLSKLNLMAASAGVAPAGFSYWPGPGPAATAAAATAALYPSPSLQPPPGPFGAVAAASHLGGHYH
# In short: as §1
# ETV5 = ETV5 (Homo sapiens, UniProt P41161 1-510); settings: protein: recombinant; tags: N-terminal GST; dsDNA, one strand shown
# In short: as §1
# HSF1 = HSF1 (Homo sapiens, UniProt Q00613 1-529); settings: protein: recombinant; tags: N-terminal GST; chain copies: 3; dsDNA, one strand shown
# In short: as §1
# SPIC = target: T8, SPIC (Homo sapiens, UniProt Q8N5J4 1-248); settings: protein: recombinant; tags: N-terminal GST; dsDNA, one strand shown
# T8 sequence: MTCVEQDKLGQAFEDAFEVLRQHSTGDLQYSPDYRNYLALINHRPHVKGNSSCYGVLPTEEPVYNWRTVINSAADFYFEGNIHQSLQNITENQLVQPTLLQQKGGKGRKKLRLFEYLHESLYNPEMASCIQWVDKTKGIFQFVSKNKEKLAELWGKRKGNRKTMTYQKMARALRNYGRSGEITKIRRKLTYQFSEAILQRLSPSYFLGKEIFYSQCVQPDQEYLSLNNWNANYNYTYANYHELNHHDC
# In short: as §1
# ELF4 = ELF4 (Homo sapiens, UniProt Q99607 1-663); settings: protein: recombinant; tags: N-terminal GST; dsDNA, one strand shown
# In short: as §1
# ELK4 = target: T9, ELK4 (Homo sapiens, UniProt P28324-2 1-405); settings: protein: recombinant; tags: N-terminal GST; dsDNA, one strand shown
# T9 sequence: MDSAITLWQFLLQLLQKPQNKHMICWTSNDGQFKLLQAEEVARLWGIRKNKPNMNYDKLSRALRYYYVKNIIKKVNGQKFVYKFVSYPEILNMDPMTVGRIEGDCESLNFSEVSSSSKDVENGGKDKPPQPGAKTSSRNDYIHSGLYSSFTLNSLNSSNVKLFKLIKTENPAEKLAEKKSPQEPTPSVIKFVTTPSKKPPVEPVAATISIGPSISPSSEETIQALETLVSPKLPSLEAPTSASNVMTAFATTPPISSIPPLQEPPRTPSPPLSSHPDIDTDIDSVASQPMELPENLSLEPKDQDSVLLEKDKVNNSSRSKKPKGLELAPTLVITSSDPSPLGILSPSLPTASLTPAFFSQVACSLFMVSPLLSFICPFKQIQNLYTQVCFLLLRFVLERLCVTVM
# In short: as §1
# ETV2 = target: T10, ETV2 (Homo sapiens, UniProt O00321 1-342); settings: protein: recombinant; tags: N-terminal GST; dsDNA, one strand shown
# T10 sequence: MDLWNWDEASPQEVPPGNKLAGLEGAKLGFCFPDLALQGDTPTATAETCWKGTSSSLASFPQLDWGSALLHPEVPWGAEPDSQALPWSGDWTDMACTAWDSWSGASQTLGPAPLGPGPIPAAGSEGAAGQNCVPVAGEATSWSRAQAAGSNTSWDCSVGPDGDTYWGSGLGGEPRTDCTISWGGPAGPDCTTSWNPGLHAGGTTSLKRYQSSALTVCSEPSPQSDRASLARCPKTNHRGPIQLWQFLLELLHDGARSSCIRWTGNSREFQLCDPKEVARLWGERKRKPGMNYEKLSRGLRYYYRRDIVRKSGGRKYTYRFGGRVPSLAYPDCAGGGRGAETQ
# In short: as §1
# ELF3 = target: T11, ELF3 (Homo sapiens, UniProt P78545 1-371); settings: protein: recombinant; tags: N-terminal GST; dsDNA, one strand shown
# T11 sequence: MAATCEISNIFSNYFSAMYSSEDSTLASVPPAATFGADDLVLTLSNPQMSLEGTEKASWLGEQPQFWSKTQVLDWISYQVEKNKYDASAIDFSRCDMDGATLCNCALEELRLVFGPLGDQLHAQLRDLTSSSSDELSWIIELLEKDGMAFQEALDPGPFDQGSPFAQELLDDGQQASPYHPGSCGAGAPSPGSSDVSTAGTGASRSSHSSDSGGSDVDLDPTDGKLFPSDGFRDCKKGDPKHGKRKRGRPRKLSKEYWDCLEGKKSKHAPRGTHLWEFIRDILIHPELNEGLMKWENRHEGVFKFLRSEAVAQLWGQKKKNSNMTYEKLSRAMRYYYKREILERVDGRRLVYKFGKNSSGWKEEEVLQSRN
# In short: as §1
# CRX = CRX (Homo sapiens, UniProt O43186 1-299); settings: protein: recombinant; tags: N-terminal GST; dsDNA, one strand shown
# In short: as §1
# ETV1 = ETV1 (Homo sapiens, UniProt P50549 1-477); settings: protein: recombinant; tags: N-terminal GST; dsDNA, one strand shown
# In short: as §1
# SPIB, sequence (Q01892 whole entry): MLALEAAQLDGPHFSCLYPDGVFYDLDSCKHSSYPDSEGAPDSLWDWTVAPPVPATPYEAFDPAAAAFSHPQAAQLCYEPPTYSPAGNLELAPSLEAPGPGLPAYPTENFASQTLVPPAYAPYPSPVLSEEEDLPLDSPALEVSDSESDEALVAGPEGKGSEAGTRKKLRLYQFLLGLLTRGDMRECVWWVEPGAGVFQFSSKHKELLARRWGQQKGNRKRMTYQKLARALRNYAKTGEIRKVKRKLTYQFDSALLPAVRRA
# CRX, sequence (O43186 whole entry): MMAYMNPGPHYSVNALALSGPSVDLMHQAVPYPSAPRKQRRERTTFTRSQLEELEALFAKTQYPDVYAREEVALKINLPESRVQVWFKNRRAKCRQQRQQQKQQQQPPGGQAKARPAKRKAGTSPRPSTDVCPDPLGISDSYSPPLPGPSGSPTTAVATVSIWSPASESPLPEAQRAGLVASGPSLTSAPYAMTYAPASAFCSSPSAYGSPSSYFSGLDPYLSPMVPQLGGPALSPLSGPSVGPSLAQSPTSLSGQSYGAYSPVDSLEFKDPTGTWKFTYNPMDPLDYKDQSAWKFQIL
# ELF4, sequence (Q99607 whole entry): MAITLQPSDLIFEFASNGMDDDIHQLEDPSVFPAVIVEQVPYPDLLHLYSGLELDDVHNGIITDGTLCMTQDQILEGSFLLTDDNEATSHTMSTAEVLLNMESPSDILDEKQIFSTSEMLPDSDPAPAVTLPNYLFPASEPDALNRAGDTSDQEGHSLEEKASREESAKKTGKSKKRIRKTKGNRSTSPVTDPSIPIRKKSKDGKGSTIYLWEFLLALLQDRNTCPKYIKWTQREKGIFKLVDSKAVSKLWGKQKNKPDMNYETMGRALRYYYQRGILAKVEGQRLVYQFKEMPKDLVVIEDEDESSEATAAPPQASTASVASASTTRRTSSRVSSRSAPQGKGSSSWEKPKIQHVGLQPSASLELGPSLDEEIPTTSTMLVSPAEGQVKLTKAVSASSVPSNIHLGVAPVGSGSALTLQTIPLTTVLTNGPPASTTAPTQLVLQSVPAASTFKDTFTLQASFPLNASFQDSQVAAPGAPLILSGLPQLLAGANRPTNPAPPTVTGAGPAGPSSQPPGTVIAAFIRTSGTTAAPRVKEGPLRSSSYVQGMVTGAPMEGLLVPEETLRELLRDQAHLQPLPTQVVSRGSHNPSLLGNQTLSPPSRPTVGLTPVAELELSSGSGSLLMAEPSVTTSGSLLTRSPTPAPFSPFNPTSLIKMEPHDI
# ETV1, sequence (P50549 whole entry): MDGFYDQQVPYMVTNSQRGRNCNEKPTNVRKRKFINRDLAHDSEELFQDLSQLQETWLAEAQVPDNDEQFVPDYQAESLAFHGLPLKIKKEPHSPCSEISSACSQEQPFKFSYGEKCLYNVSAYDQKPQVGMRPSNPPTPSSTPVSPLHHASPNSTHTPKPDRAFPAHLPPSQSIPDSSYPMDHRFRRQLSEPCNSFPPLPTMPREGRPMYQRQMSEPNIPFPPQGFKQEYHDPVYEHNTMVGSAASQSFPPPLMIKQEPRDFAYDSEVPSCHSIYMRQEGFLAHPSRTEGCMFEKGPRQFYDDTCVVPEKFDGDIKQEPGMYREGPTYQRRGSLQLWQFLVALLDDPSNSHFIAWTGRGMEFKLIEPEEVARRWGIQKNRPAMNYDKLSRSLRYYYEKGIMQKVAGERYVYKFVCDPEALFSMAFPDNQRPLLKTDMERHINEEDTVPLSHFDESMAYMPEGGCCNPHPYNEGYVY
# ETV5, sequence (P41161 whole entry): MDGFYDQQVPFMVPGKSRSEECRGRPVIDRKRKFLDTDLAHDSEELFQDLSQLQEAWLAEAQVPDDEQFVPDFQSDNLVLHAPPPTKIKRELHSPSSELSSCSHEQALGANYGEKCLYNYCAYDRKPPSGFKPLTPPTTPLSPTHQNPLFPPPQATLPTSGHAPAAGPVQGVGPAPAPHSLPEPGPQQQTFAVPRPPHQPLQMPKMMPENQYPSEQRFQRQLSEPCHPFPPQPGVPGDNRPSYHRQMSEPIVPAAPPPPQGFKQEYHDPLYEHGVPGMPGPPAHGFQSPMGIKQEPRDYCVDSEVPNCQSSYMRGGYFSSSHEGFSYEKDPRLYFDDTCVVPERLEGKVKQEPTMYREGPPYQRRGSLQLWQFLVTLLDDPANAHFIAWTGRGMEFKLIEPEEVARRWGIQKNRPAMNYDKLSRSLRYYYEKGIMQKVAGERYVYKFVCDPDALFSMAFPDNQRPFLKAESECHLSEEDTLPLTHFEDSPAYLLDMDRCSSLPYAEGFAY
# HSF1, sequence (Q00613 whole entry): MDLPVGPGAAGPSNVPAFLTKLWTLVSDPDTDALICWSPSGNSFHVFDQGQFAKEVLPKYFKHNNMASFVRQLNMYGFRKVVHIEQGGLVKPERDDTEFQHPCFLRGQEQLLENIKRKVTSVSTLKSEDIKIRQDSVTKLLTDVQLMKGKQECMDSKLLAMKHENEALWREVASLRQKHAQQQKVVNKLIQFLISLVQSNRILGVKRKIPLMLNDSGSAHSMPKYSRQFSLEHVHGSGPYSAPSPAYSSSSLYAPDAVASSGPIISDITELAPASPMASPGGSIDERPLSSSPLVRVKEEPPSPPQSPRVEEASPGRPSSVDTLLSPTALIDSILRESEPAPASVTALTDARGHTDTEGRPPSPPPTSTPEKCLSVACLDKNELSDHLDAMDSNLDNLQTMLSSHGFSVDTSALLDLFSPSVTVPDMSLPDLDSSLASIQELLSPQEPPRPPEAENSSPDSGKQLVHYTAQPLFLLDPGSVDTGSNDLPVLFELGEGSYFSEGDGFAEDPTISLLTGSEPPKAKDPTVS
# ELF1, sequence (P32519 whole entry): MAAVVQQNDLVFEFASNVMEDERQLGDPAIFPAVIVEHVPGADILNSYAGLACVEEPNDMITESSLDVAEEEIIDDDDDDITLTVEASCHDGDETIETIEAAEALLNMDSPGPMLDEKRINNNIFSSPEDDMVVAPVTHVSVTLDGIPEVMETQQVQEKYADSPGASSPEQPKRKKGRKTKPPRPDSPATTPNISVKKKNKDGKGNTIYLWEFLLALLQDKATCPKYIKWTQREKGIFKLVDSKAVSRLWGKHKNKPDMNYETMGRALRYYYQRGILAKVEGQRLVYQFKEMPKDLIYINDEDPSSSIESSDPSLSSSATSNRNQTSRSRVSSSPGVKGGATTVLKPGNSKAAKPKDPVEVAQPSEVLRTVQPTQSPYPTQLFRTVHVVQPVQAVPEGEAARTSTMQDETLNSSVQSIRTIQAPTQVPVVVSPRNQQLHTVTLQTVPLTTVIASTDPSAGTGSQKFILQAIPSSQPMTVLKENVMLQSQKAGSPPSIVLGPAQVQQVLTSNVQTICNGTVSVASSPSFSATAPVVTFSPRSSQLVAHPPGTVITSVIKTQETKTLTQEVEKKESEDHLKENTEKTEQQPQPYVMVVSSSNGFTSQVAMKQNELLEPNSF
sequence,measurement,setting,value
GGTATT,binding signal,FLI1,"1.2 fold enrichment (6-mer frequency, TF over GST control)"
same,binding signal,ELK1,"1.17 fold enrichment (6-mer frequency, TF over GST control)"
same,binding signal,GABPA,"1.23 fold enrichment (6-mer frequency, TF over GST control)"
same,binding signal,ERG,"1.24 fold enrichment (6-mer frequency, TF over GST control)"
same,binding signal,ELF1,"1.18 fold enrichment (6-mer frequency, TF over GST control)"
same,binding signal,EHF,"1.19 fold enrichment (6-mer frequency, TF over GST control)"
same,binding signal,SPI1,"1.16 fold enrichment (6-mer frequency, TF over GST control)"
same,binding signal,SPIB,"1.2 fold enrichment (6-mer frequency, TF over GST control)"
same,binding signal,ELK3,"1.15 fold enrichment (6-mer frequency, TF over GST control)"
same,binding signal,FEV,"1.1 fold enrichment (6-mer frequency, TF over GST control)"
same,binding signal,ETV5,"1.16 fold enrichment (6-mer frequency, TF over GST control)"
same,binding signal,HSF1,"1.39 fold enrichment (6-mer frequency, TF over GST control)"
same,binding signal,SPIC,"1.14 fold enrichment (6-mer frequency, TF over GST control)"
same,binding signal,ELF4,"1.12 fold enrichment (6-mer frequency, TF over GST control)"
same,binding signal,ELK4,"1.14 fold enrichment (6-mer frequency, TF over GST control)"
same,binding signal,ETV2,"1.12 fold enrichment (6-mer frequency, TF over GST control)"
same,binding signal,ELF3,"1.1 fold enrichment (6-mer frequency, TF over GST control)"
same,binding signal,CRX,"1.66 fold enrichment (6-mer frequency, TF over GST control)"
same,binding signal,ETV1,"1.16 fold enrichment (6-mer frequency, TF over GST control)"
